Results taken from the supplement of paper PMC3414501.
Counter-ions that a name gives are not always drawn.

Test system: S. cerevisiae SK1 pCDA2-eGFP (USY613), sporulating;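 active = score above 5; some higher scores were not called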
Assay: CDA2-GFP sporulation assay sensitivity score (z-score vs DMSO controls); higher = stronger inhibition of sporulation, active = hit call of the paper

CDA2-GFP sporulation assay sensitivity score, active:
CC(C)OC(=O)CCC/C=C\C[C@@H]1[C@@H](CC[C@@H](O)CCc2ccccc2)[C@H](O)C[C@@H]1O [Latanoprost] (stock concentration (mM, diluted 1:100): 10.3) 8.85

CDA2-GFP sporulation assay sensitivity score, inactive:
CN(C)CCc1c[nH]c2ccc(C[C@H]3COC(=O)N3)cc12 [Zolmitriptan] (stock concentration (mM, diluted 1:100): 10) -0.81
CCCCN1CCCC1CNC(=O)c1cc(C#N)c2ccccc2c1OC (stereo not given) [Nafadotride] (stock concentration (mM, diluted 1:100): 10) 3.66
CC(C)(C)NC(=O)[C@H]1CC[C@H]2[C@@H]3CC[C@H]4NC(=O)C=C[C@]4(C)[C@H]3CC[C@]12C [Finasteride] (stock concentration (mM, diluted 1:100): 10) 3.51
OCc1cccnc1 [3-Pyridinemethanol] (stock concentration (mM, diluted 1:100): 10) 2.69
Nc1nc(Cl)nc2c1ncn2[C@H]1C[C@H](O)[C@@H](CO)O1 [2-Chloro-2-Deoxyadenosine] (stock concentration (mM, diluted 1:100): 10) 1.98
COc1ccc2cc([C@H](C)C(=O)O)ccc2c1 [Naproxen sodium] (stock concentration (mM, diluted 1:100): 10) 1.69
C#C[C@]1(O)CC[C@H]2[C@@H]3CCC4=CC(=O)CC[C@@H]4[C@H]3CC[C@@]21CC [Levonorgestrel] (stock concentration (mM, diluted 1:100): 10) 0.19
OCc1cc(C(O)CNCCCCCCOCCCCc2ccccc2)ccc1O (stereo not given) [Salmeterol] (stock concentration (mM, diluted 1:100): 10) 10.5
OCCN1C[C@H](O)[C@@H](O)[C@H](O)[C@H]1CO [Miglitol] (stock concentration (mM, diluted 1:100): 10) 1.46
COc1ccc(C2CNC(=O)C2)cc1OC1CCCC1 (stereo not given) [Rolipram] (stock concentration (mM, diluted 1:100): 10) -2.81
CC[C@@H]1C(=O)OC[C@@H]1Cc1cncn1C [Pilocarpine hydrochloride] (stock concentration (mM, diluted 1:100): 10) 1.83
Cc1[nH]cnc1CN1CCc2c(c3ccccc3n2C)C1=O [Alosetron hydrochloride] (stock concentration (mM, diluted 1:100): 8.9) -0.89
Cc1cccc(C)c1NC(=O)C(C)N (stereo not given) [Tocainide] (stock concentration (mM, diluted 1:100): 10) 0.62
CC(=O)O[C@H]1C[C@@H]2CC[C@@H]3[C@H](CC[C@@]4(C)[C@H]3C[C@H]([N+]3(C)CCCCC3)[C@@H]4OC(C)=O)[C@@]2(C)C[C@@H]1N1CCCCC1 [Vecuronium bromide] (stock concentration (mM, diluted 1:100): 10) 1.32
C=CC[C@@H]1/C=C(\C)C[C@H](C)C[C@H](OC)[C@H]2O[C@@](O)(C(=O)C(=O)N3CCCC[C@H]3C(=O)O[C@H](/C(C)=C/[C@@H]3CC[C@@H](O)[C@H](OC)C3)[C@H](C)[C@@H](O)CC1=O)[C@H](C)C[C@@H]2OC [Tacrolimus] (stock concentration (mM, diluted 1:100): 10) 0.75
Cc1ncc([N+](=O)[O-])n1CC(C)O (stereo not given) [Secnidazole] (stock concentration (mM, diluted 1:100): 10) 0.94
C/C=C1\[C@H]2C=C(C)C[C@]1(N)c1ccc(=O)[nH]c1C2 [Huperzine a] (stock concentration (mM, diluted 1:100): 10) 3.17
CC(C)Oc1ccc2c(=O)c(-c3ccccc3)coc2c1 [Ipriflavone] (stock concentration (mM, diluted 1:100): 10) -1.58
CCOC(=O)c1ncn2c1CN(C)C(=O)c1cc(F)ccc1-2 [Flumazenil] (stock concentration (mM, diluted 1:100): 10) 1.01
